Shown are actives, neighbours in structure and some others; about 7.2% of the full set was active somewhere.
Sm TGR block – qHTS Assay for the Inhibitors of Schistosoma Mansoni Peroxiredoxins; Schistosoma mansoni thioredoxin glutathione reductase (TGR), Q962Y6; purified TGR, DTNB reduction, TNB absorbance 405 nm; Potency, µM (series often up to 114 µM), for the others: at the highest dose activity change, negative = inhibition, most hits filed as inhibitors; 360,000 compounds, 3% hits; note: nearly all actives have a fitted effect of over 60% in size
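Kinetic colorimetric format: TGR-catalysed, NADPH-driven DTNB reduction monitored via TNB absorbance. Enzyme dispensed at 20 nM; compound exposure 15 min at room temperature before reaction start.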
RE007 growth inh – qHTS Assay for Inhibitors of the HIV-1 protein Vpr; S. pombe RE007 Vpr strain, BacTiter-Glo ATP luminescence, 24 h; Potency, µM (titrated, usually from 92.2 µM), for inactives: at the highest dose activity change, negative = less growth, actives largely listed as inhibitors; 360,000 compounds, 0.21% hits; active = well fitted falling curve with a large enough effect; inconclusive = small, poorly fitted or top-dose-only effect; inactive = no such curve, though single readings can be large or run the other way; note: nearly all actives have a fitted effect of over 50% in size
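Fission yeast RE007 carrying one integrated HIV-1 vpr copy, seeded at OD 0.01 in PMG+AL medium with 23 nL pinned compound. Grown 24 h at 30 degrees; viability read by BacTiter-Glo luminescence after 5 min.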
HCV inh – qHTS Assay for Inhibitors of Hepatitis C Virus (HCV); Huh7.5.1 HCVcc-Cre infection, luciferase reporter, 44 h; Potency, µM (highest dose often 41.8 µM), without a hit: at the highest dose activity change, negative = inhibition, hits mostly inhibitors; 340,000 compounds, 3.4% hits; AID 651820, 2012
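Infectious HCV cell culture screen: compound-treated cells (1,000/well, pre-plated 4 h) are infected with HCVcc-Cre at roughly 0.5 moi and grown 44 h. Infection is quantified by luciferase signal after 15 min substrate incubation at room temperature.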
FMDV inh – High Throughput Screening for Foot and Mouth Disease Virus Antivirals. FMDV antiviral cell-based qHTS. Potency, µM (titrated, usually from 57.9 µM), without a hit: at the top dose activity change, negative = inhibition, usual class: inhibitors. 410,000 compounds, 1.2% hits. AID 1159524, 2015; calls by dose curve; tested in HEK293T cells; note: read-out not given here; nearly all actives have a fitted effect of over 45% in size
MARV entry inh – qHTS for inhibitors of binding or entry into cells for Marburg Virus. Marburg virus pseudotyped entry inhibition, cell reporter. Potency, µM (top dose mostly 37.8 µM), for inactives: at the top dose activity change, negative = inhibition, actives largely listed as inhibitors. 300,000 compounds, 1.8% hits; calls by dose curve; tested in HEK293 cells
LASV entry inh – qHTS for Inhibitors of binding or entry into cells for Lassa Virus; Potency, µM (highest dose often 37.9 µM), for inactives: at the highest dose activity change, negative = inhibition, actives largely listed as inhibitors; 300,000 compounds, 1.2% hits; AID 540256, 2011; Lassa virus pseudotype entry inhibition, cell reporter; calls by dose curve; tested in HEK293 cells; note: nearly all actives have a fitted effect of over 50% in size
Starred values were filed as active, the others as inactive; ? = inconclusive; · = no result given; ! = repeats disagree; [ ] = dose if it differs, or a comment. Unless noted, calls come from the whole dose curve; as a rule, active = well fitted curve in the direction sought with a large enough effect; inconclusive = small, poorly fitted or top-dose-only effect, or another doubt; inactive = no such curve, though single readings can be large; an effect the other way counts as inactive or inconclusive. % is set by controls: 0 for no effect and ±100 for the full control effect; potency is the fitted concentration of half-maximal effect.

SMILES	Sm TGR block	RE007 growth inh	HCV inh	FMDV inh	MARV entry inh	LASV entry inh
N#Cc1ccc(NC(=O)c2cc(-c3cccc(Cl)c3)on2)cc1	0.4%	·	·	2.2%	?	1.3%[46.1 µM]
Cc1cc(Cl)ccc1OCC(=O)Nc1ccncc1	6.5%	-7.7%	12.6µM*	-20.4%	·	·
COC(=O)CCC(=O)OC1(C)C(=O)C=C2C=C3CCCN3C=C2C1=O (configuration not stated)	?	-5.8%	14.1%	-14.3%	-42.6%[14.2 µM]	·
Cc1c(C(C)C)c(=O)n(-c2ccc(S(=O)(=O)N3CCOCC3)cc2)n1C	8.2%	20.1%	-9.9%	-20.2%	17.1%[46.1 µM]	10.6%
C[C@H](CO)NS(=O)(=O)c1cc(Cl)ccc1F	·	·	·	·	·	4.6%[46.1 µM]
O=C(Nc1ccc(F)cc1)Nc1ccc(N2CCCC2)c(S(=O)(=O)Nc2ccccc2Cl)c1	0.7%	-5.8%	6.31µM*	-21.6%	7.94µM*	7.31µM*
CC(=O)Nc1ccc(NC(=S)NC(=O)/C=C/c2ccco2)cc1	17.8µM*	-19.0%	-27.6%	-6.6%	-12.5%[46.1 µM]	-2.6%[46.1 µM]
CC(C)COc1ccc(-c2nnc(-c3ccco3)o2)cc1	-18.8%	-11.4%	?	-34.5%	?	7.3µM*
S=C(NCc1ccccc1)Nc1ccncc1	-48.3%	-7.3%	1.78µM*	-0.1%	13.5%[46.1 µM]	?
COc1cc2c(cc1NC(=O)CSCC(=O)O)oc1ccccc12	-8.1%	-10.0%	-14.5%	-15.6%	-11.9%	-23.1%
COc1ccccc1/C=C/C=N/n1c(-c2ccc(C)cc2)n[nH]c1=S	4.0%	2.3%	-14.8%	10.4%	?	3.66µM*
CCc1noc(-c2ccc(N3CCCCC3C)c([N+](=O)[O-])c2)n1 (configuration not stated)	1.1%	·	·	37.1%	-2.5%[46.1 µM]	-2.6%[46.1 µM]
COc1cc(OC)c(/C=C2\C(=O)Nc3ccccc32)c(OC)c1	-3.8%	3.6%[18.4 µM]	?	28.2µM*	·	·
Cc1ccc(-c2nc3ccccc3o2)cc1NC(=O)Cc1ccc(Cl)cc1	3.0%	·	·	-0.1%	·	?
COCCCNC(=O)c1ccc(OC)c(OC2CCN(C(C)C)CC2)c1	5.8%	1.4%	22.4µM*	-19.2%	·	·
CC(C)N1C(=O)S/C(=C/c2ccc3c(c2)n(C)c(=O)n3C)C1=O	6.7%	12.4%	?	15.8%	?	-0.1%
O=C(NCc1ccccc1)c1onc(CSc2ccc(Cl)cc2)c1C(=O)NCC1CC1	6.9%	-13.7%	?	-13.6%	·	·
CCOC(=O)c1noc2ncnc(Nc3cccc(OC)c3)c12	-1.3%	·	·	-1.5%	·	-11.7%[46.1 µM]
COc1ccc(S(=O)(=O)NCCc2ccccc2)cc1OC	-28.3%	1.0%	5.2%	137.5%	?	13.6%
Cc1nc(Nc2ccncc2)c2oc3ccccc3c2n1	-31.0%	-5.7%	8.91µM*	?	?	28.1%
Cc1ccc(N2C(=O)NC(=O)/C(=C\c3cnc(-c4ccccc4)nc3)C2=O)cc1	1.58µM*	?	9.8%	-3.2%	?	6.0%
COc1ccccc1OCCNC(=O)c1cc(C2CC2)nc2c1cnn2C(C)C	-2.0%	-18.7%	1.26µM*	?	11.6%	-10.5%
Cc1ccc(CNc2ncccc2-c2nc(-c3ccc(Cl)cc3)no2)cc1	-1.5%	·	·	45.4%	0.1%[46.1 µM]	0.0%[46.1 µM]
O=C(c1csnn1)N1CCC2(CC1)CN(c1ccccn1)C2	·	·	·	-10.6%	·	·
O=C(/C=C/c1cccc([N+](=O)[O-])c1)c1ccc([N+](=O)[O-])o1	·	1.9%	11.5%[8.37 µM]	?	·	·
SMILES	Sm TGR block	RE007 growth inh	HCV inh	FMDV inh	MARV entry inh	LASV entry inh
COc1ccc(CNC(=O)Cn2c(=O)nc(-c3ccccc3)c3ccccc32)cc1OC	1.4%	·	·	-52.8%	·	-28.1%[46.1 µM]
CCCC1C(=O)n2c(nc3ccccc32)N=C1C (configuration not stated)	·	·	·	·	23.7%	·
COC(=O)c1ccc(NC(=S)NCCc2ccccc2C)cc1	-6.7%	-9.3%	-14.6%	-14.2%	9.4%	-7.7%
CCOC(=O)c1[nH]c(C)c(CCC(=O)NCc2ccc(CC)cc2)c1C	-0.3%	·	·	2.4%	·	-28.1%[46.1 µM]
O=C(/C=C/Sc1ccc(C(F)(F)F)cn1)c1ccccc1	89.1µM*	2.0%	10µM*	11.7%	·	·
Cc1nc2ncccn2c1-c1csc(Nc2ccc(N(C)C)cc2)n1	·	7.0%	-22.0%	?	?	-3.2%
COC(=O)[C@]12CCCCC=C1N(Cc1cccc3ccccc13)C(=O)[C@H](CC(=O)NCc1ccc(OC)c(OC)c1)C2	·	1.3%	·	14.1µM*	·	·
S=c1[nH]nc(COc2ccccc2)n1/N=C/C=C/c1ccccc1	5.5%	-1.0%	13.5%	-1.9%	32.6%	?
Cc1nc(SCC(=O)Nc2cccc(Cl)c2)n[nH]1	10.6%	-10.9%	7.7%	0.0%	12.9%	6.8%
O=[N+]([O-])c1cccc2c[nH]nc12	·	·	·	8.6%	-22.3%	·
C=CCn1c(C)cc(C(=O)CSc2nc3ccccc3[nH]2)c1C	0.5%	1.5%	6.31µM*	-84.8%	?	4.61µM*
Cc1cccc(NC2=C(NC(=O)c3ccccc3)C(=O)c3ccccc3C2=O)c1	2.24µM*	-20.2%	?	0.0%	18.9%	-10.7%
CC1(C)CC(C(=O)N2CCOc3ccc(CN4CCC(Oc5cccnc5)CC4)cc3C2)CCO1 (configuration not stated)	·	·	·	-10.0%	·	·
COc1ccc2c(c1)OC[C@H]1[C@H]2N2C(=O)CN(Cc3ccc(Cl)cc3)C(=O)[C@@]2(C)[C@H]1c1ccccc1	-27.0%	-22.9%	11.2µM*	-19.4%	·	·
COCCNC(=O)CCC1CCN(Cc2cccc(-c3ccc(C)o3)c2)CC1	39.8µM*	17.1%	10.2%	1.3%	·	·
CCOC(=O)C1=C(c2ccccc2)N=c2s/c(=C\c3ccc(O)cc3)c(=O)n2C1c1cccs1 (configuration not stated)	-19.2%	-5.6%	10µM*	25.1µM*	?	16.4µM*
COc1ccc(NC(=O)C2=C(C)Nc3nc(SCc4ccccc4)nn3C2c2cc(OC)ccc2OC)cc1 (configuration not stated)	?	·	·	-24.1%	·	?
